# Measurements: PubChem BioAssay AID778 (Sanford-Burnham Center for Chemical Genomics, 2007)
# About 20,000 (21%) of roughly 96,000 compounds were called active. Not all results are given here. Unmarked numbers belong to inactive results.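 The calls were made as follows: active = CYP2C19 inhibition above a set limit at 5 µM in the primary screen (cut at about 50% in these data); inactive = the rest.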
# Molecular target: Cytochrome P450 2C19 (Homo sapiens) (UniProt P33261)
# Assay: blockers of cytochrome P450 2C19 activity – biochemical, luminescence, ADME assay, primary screen (AID 778);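 also: plate controls were negative control wells for no effect and 2.5 mM tranylcypromine positive control for full effect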
# Conditions: CYP2C19 Supersomes, luciferin-H EGE luminescence, 30 min; at 5 µM; active compounds read high
# Sequence of Cytochrome P450 2C19 (Homo sapiens) (P33261 whole entry, looked up): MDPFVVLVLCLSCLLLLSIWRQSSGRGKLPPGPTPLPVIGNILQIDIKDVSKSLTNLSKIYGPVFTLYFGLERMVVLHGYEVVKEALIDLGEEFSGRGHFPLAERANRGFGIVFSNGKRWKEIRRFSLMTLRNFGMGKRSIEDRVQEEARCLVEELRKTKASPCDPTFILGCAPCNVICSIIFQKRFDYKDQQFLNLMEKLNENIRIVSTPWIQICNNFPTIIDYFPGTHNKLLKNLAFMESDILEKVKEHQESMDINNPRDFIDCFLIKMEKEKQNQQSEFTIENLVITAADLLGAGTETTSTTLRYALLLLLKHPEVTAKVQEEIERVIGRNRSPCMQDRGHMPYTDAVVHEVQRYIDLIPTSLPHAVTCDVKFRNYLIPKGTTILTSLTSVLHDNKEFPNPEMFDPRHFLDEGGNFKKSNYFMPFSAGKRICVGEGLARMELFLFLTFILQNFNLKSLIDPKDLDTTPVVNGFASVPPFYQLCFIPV
row,Structure (SMILES),inhibition
1,O=C(NCc1cn2ccsc2n1)Nc1ccc(Cl)cc1,29.8%
2,Cc1ccc(-n2nc3cc(Cl)c(NC(=O)c4ccco4)cc3n2)cc1,10.3%
3,Cc1ccc(S(=O)(=O)N2CCCC2CO)cc1 (stereo not given),18.4%
4,CCCCOc1ccc(C(C)(O)CCN2CCOCC2)cc1 (stereo not given),-1.7%
5,C=CCC(NCCCO)c1cccc(OC)c1OC (stereo not given),-15.9%
6,CCOc1cc(-c2nc3cc(C)ccn3c2NCC2CCCO2)ccc1O (stereo not given),2.7%
7,COc1ccc(N(CC(=O)NC2CCCCCCC2)S(=O)(=O)c2c(C)nn(C)c2C)cc1,42.8%
8,O=C(NC(=O)c1ccccc1)NC(=O)c1ccccc1,21.7%
9,CCc1c(C)nc2cc(C)[nH]n2c1=O,-0.7%
10,CC(C)(C)NC(=O)C(c1ccncc1)N(C(=O)CNC(=O)c1ccco1)c1ccc2c(c1)OCO2 (stereo not given),25.7%
11,CSc1nnc(CNC(=O)c2ccccc2)n1-c1ccc(F)cc1,-4.4%
12,O=C1c2ccccc2C(=O)N1CCCc1nc(-c2ccccc2)no1,9.5%
13,CCOc1ccc(OCC)c(-c2c(=O)n(OCc3ccc(Cl)cc3)c3ccccc3[n+]2[O-])c1,76.2% (active)
14,CC1CCCCC1NC(=O)CCS(=O)(=O)c1cccc2nonc12 (stereo not given),27.7%
15,COC(=O)c1[nH]c2ccccc2c1NC(=O)CN1CCCc2ccccc21,26%
16,Clc1ccc(-c2nnc(-c3ccccc3)nc2N2CCSCC2)cc1,72% (active)
17,Nn1c(Cc2cccc3ccccc23)nnc1SCC(=O)N1CC(=O)Nc2ccccc21,-8.7%
18,COc1cccc(-c2nc(S(=O)(=O)c3ccccc3)c(N3CCOCC3)o2)c1,27.7%
19,CCOc1ccc(C(=O)NCCCN2CCCC2=O)cc1,15.8%
20,CCc1ccc(CNC(=O)CCc2nc(-c3cccs3)no2)cc1,37.6%
21,CCCOC(=O)c1[nH]c2c(c1C)C(=O)CC(c1cccs1)C2 (stereo not given),39.9%
22,COc1ccc(C(=O)NNC(=O)c2cnccn2)cc1[N+](=O)[O-],11.1%
23,O=C(O)C1CCN(C(=O)OCc2ccccc2)CC1,31.9%
24,O=C(CN1CCN(c2ccccc2F)CC1)c1ccc2c(c1)OCO2,67.3% (active)
25,Cc1cccc2cc(C#N)c(N3CCCC3)nc12,1.4%

row,Structure (SMILES),inhibition
1,CC1=C(C(=O)Nc2ccccc2)C(c2cccs2)C(C#N)=C(SCC#N)N1 (stereo not given),88.8% (active)
2,CCCC(=O)C1CCN(Cc2ccccc2)CC1,30.5%
3,CCSc1nc(-c2ccc(OC)cc2)cc(-c2ccc(OC)cc2)c1C#N,32.3%
4,Cc1cccc(N2CCN(C(=O)c3cnn4c(C(F)F)cc(-c5ccccc5)nc34)CC2)c1C,51% (active)
5,CC(C)N(C(=O)COC(=O)c1ccccc1C(=O)N1CCN(c2ccc(F)cc2)CC1)C(C)C,44.2%
6,C=C(C)Cn1c(SCC(=O)NCc2ccco2)nc2sc3c(c2c1=O)CCC3,7.7%
7,O=C(Cn1cc(-c2nnnn2-c2ccc(Cl)cc2)c(=O)c2ccccc21)c1ccccc1,-16.7%
8,CC(C)Cn1c(CN(Cc2ccccc2)Cc2ccccc2)nc2c1c(=O)n(C)c(=O)n2C,17.7%
9,O=C(CCSCCc1ccccn1)Nc1nccs1,82.6% (active)
10,Cc1ccc(NC(=S)NCCN2CCOCC2)cc1,23%
11,NC(=O)COc1ccc(/C=N/NC(=O)C2CCCN2S(=O)(=O)c2ccc(Cl)cc2)cc1 (stereo not given),19.2%
12,O=C(c1ccc(CN2CCOCC2)cc1)N1CCN(c2ccccc2F)CC1,9.5%
13,COc1ccc(OC)c(N=Cc2c(O)[nH]c3ccccc23)c1,7.7%
14,CCCCCCCC(=O)NC(Nc1ccccc1OC)C(Cl)(Cl)Cl (stereo not given),3.6%
15,COCCNC(=S)c1ccc(OC)cc1,18%
16,O=C(O)CCCC(=O)Nc1ccccc1-n1ccnc1,-4.7%
17,CCC1(C)Cc2c(sc3[nH]c(=S)n(Cc4ccccc4)c(=O)c23)CO1 (stereo not given),9.8%
18,Cc1ccccc1OC(=O)Cn1c(C(F)(F)F)nc2ccccc21,35.4%
19,CCOC(=O)CN1C(=O)C(O)(CC(=O)c2ccccn2)c2ccccc21 (stereo not given),6.5%
20,CC(C(=O)O)N1C(=O)c2cccc3cccc1c23 (stereo not given),-13.8%
21,O=C(NCc1ccco1)c1cccn2c(=O)c3c4c(sc3nc12)CCCC4,45.2%
22,Cc1nc2ccccc2cc1O,0.7%
23,O=C1CC(Cc2ccccc2)C(=O)N1c1ccc(Cl)cn1 (stereo not given),59.4% (active)
24,O=c1[nH]c(-c2ccccc2)c(-c2ccccc2)[nH]1,1.3%
25,O=c1c2ccccc2c(-c2ccc(Br)cc2)nn1Cc1ccccc1,33%

row,Structure (SMILES),inhibition
1,Oc1ccc2nc(Cc3ccccc3)[nH]c2c1,23.6%
2,CCOc1ccc(C(C)C)cc1S(=O)(=O)n1nc(C)cc1C,73.6% (active)
3,CC1(C)Cc2nc3sc4c(SCC(=O)NC(c5ccccc5)c5ccccc5)ncnc4c3cc2CO1,15.3%
4,Cc1cccc(OCCCC(=O)Nc2ccc(S(=O)(=O)N3CCCC3)cc2)c1,50.1% (active)
5,O=C(CCCN1C(=O)c2cccc3cccc(c23)C1=O)N1CCN(Cc2ccc3c(c2)OCO3)CC1,78.8% (active)
6,CCOC(=O)c1cc2c(ccn2C)n1CC(=O)N1CCC(C)CC1,55.4% (active)
7,CCCS(=O)(=O)Nc1c(C(=O)O)[nH]c2ccccc12,11.8%
8,O=C(Cc1ccc(-n2c(=O)c3sccc3n(Cc3ccc(F)cc3)c2=O)cc1)NCc1ccco1,49.5%
9,CCc1nnc(NC(=O)c2cccs2)s1,14.6%
10,O=c1[nH]c2c(c(=O)n1Cc1ccccc1)CCC2,-3.7%
11,Cc1cc(C(=O)OCC(=O)Nc2ccc(F)c(F)c2)c(C)o1,95% (active)
12,O=C(NCc1ccco1)C1CCCN(S(=O)(=O)c2cccc3nonc23)C1 (stereo not given),18.2%
13,Cc1cc(N/C=C\C(=O)c2ccc(Cl)c(Cl)c2)no1,40.4%
14,Cc1cccc(NC(=O)N(Cc2cc3cc(C)cc(C)c3[nH]c2=O)CC2COCCO2)c1 (stereo not given),76.8% (active)
15,Cc1cccc(Nc2ccccc2C(=O)NCc2ccco2)c1C,22.7%
16,O=C1c2ccccc2C(=O)N1Cc1cc(-c2ccccc2Cl)no1,37.2%
17,O=S(=O)(c1cccc2nonc12)N1CCN(c2cccc(Cl)c2)CC1,1.5%
18,Cn1c2ccccc2c2c(C(=O)N3CCN(c4ccc(F)cc4)CC3)cn(C3CCCC3)c(=O)c21,85.8% (active)
19,CCCC(C(=O)N1CCOCC1)N1C(=O)C2C3C=CC(C3)C2C1=O (stereo not given),-3.8%
20,CCOc1ccc(N(CC(=O)NCc2ccc(OC)cc2)S(=O)(=O)c2c(C)noc2C)cc1,15.3%
21,c1cnc(Nc2nc(-c3ccc4ccccc4c3)cs2)nc1,-3.4%
22,COc1ccc(C(=O)c2c(C)oc3cc([N+](=O)[O-])c(O)c([N+](=O)[O-])c23)cc1,6.5%
23,Cc1nn(-c2ccccc2)c2c1C(=O)NC(=O)C(C)(C)C2,28%
24,CCC(=O)Nc1nc(OC)cc(OC)n1,2.1%
25,Cc1ccc(S(=O)(=O)N2CCN(C(=O)CCC(=O)NC3CCCc4ccccc43)CC2)cc1 (stereo not given),23.8%

row,Structure (SMILES),inhibition
1,COc1ccccc1C1=Nc2cccc3cccc(c23)N1,32.8%
2,COc1ccc(CCNC(=O)C2CCN(c3nn4c(=O)cc(C)nc4s3)CC2)cc1OC,-7%
3,CSc1nc(N(C)NC(=O)c2cccc(C)c2)c2ccccc2n1,77% (active)
4,O=C(OCC(=O)N1CCCC1)c1ccco1,0.8%
5,COc1nc(NCc2ccc(Cl)cc2)nc(OC)n1,58.5% (active)
6,C=C(C)COc1ccc(-c2n[nH]c(C)c2-c2ccccc2)c(O)c1,33.7%
7,CC(C)Cc1nc(N2CCOCC2)c(C#N)c2c1CCC2,39.8%
8,COC(=O)c1sc(=S)n(-c2ccccc2)c1N,17.4%
9,O=c1[nH][nH]c(C(F)(F)F)c1C=NCc1ccccc1Cl,93.3% (active)
10,COc1cccc2cc(C(=O)N(C)C)c(=O)oc12,-22.6%
11,CCOC(=O)c1sc(N(Cc2ccccc2)C(=O)CN2C(=O)CN(C)C2=O)nc1C,14.5%
12,CCCCSc1nc2c(c(=O)n1CC)SC(C)C2 (stereo not given),42%
13,Cc1ccc(NC(=O)Cn2nc(C)c3ccccc3c2=O)c(C)c1,56.1% (active)
14,COC(=O)c1sccc1N/N=C(\C)c1ccc(F)c(Cl)c1,-0.3%
15,Cc1n[nH]c(=S)n1/N=C/c1ccc(Br)o1,-3.6%
16,COc1ccccc1N1CCN(C(=O)c2cc(-c3ccc(Br)cc3)on2)CC1,-2.9%
17,Cc1cc(N2CCN(Cc3ccc4c(c3)OCO4)CC2)n2ncnc2n1,8.7%
18,CCn1cc(C(=O)N2CCN(Cc3ccc4c(c3)OCO4)CC2)c2cc(OC)c(OC)cc2c1=O,29.5%
19,O=C(NCCCN1CCCCC1)c1ccc2c(c1)NC(=O)C(N1CCOCC1)S2 (stereo not given),-20.4%
20,COC(=O)c1ccccc1NC(=O)C1CCN(S(=O)(=O)c2cc(OC)ccc2OC)CC1,93.5% (active)
21,Cc1cc(N2CCCC2)n2nc(C)c(-c3ccccc3)c2n1,-17.7%
22,O=C(Nc1ccc2c(c1)OCCO2)C1CCCN(c2ncccn2)C1 (stereo not given),1.1%
23,CCc1cc(=O)oc2cc(C)cc(OC(C)C(=O)O)c12 (stereo not given),-4.4%
24,CCOc1cc2[nH]c(=S)n(CCN3CCCCC3C)c(=O)c2cc1OCC (stereo not given),2.3%
25,COc1cc(C2C(C#N)=C(N)Oc3n[nH]c(-c4ccccn4)c32)cc(OC)c1OC (stereo not given),1.9%
